Records with an inconclusive call do not appear. Active and inactive are the calls of the source. Unless noted, the call rests on the fitted dose curve; in most records, active means well fitted curve in the direction sought with a large enough effect in the repeat runs; inconclusive means weak or mixed curves; inactive means no such curve, though single readings can be large; an effect the other way counts as inactive or inconclusive.
Assays:
[1] = qHTS assay to identify small molecule antagonists of the sonic hedgehog signaling (Shh) pathway (AID 1259369; calls by dose curve; further: nearly all actives have a fitted effect of over 45% in size; further: potency means the concentration at half of the fitted maximal effect)
Summary of the method: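 NIH/3T3-derived 3T3Gli1-Luc cells with stably integrated Gli1-Luc reporter were preincubated 4hr at 37 C, then given compounds in DMSO plus Shh conditioned medium and incubated 24hr. Firefly luciferase luminescence read after 30min reagent at room temperature.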

[2] = qHTS assay to identify small molecule agonists of the androgen receptor (AR) signaling pathway in the presence of an antagonist - cell viability counter screen (AID 1259379); further: nearly all actives have a fitted effect of over 25% in size; further: potency means the concentration at half of the fitted maximal effect
Summary of the method: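 MDA-kb2 human breast carcinoma cells (stable MMTV-luciferase, AR/GR responsive) were seeded 3,000 cells/well, pre-incubated 5 hr at 37C without CO2, then given 3.0uM nilutamide and compounds at 15 concentrations for 16 hr. Viability was read by CellTiter-Fluor fluorescence.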

[3] = qHTS assay to identify small molecule agonists of the estrogen receptor beta (ER-beta) signaling pathway - cell viability counter screen (AID 1259380); further: nearly all actives have a fitted effect of over 30% in size; further: potency means the concentration at half of the fitted maximal effect
Summary of the method: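 ER-beta-UAS-bla HEK293T cells in medium with 2% charcoal-stripped FBS were preincubated 6 hr at 37C, dosed with compound in DMSO for 16 hr, then after the bla read, CellTiter-Glo was added for 30 min at room temperature; luminescence recorded.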

[4] = qHTS assay to identify small molecule antagonists of the estrogen receptor beta (ER-beta) signaling pathway - cell viability counter screen (AID 1259382); further: nearly all actives have a fitted effect of over 55% in size; further: potency means the concentration at half of the fitted maximal effect
Summary of the method: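 ER-beta-UAS-bla HEK293T cells (2,000/well, 2% charcoal-stripped FBS) were pre-incubated 6 hr at 37C, then given compound plus 1nM final 17-beta-estradiol for 16 hr. Viability was read in the same wells by CellTiter-Glo luminescence after 30 min at room temperature.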

[5] = qHTS assay to identify small molecule agonists or antagonists of the thyroid stimulating hormone receptor (TSHR) signaling pathway - wild type cell line counter screen (AID 1259384; calls by dose curve; further: potency means the concentration at half of the fitted maximal effect)
Summary of the method: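 Wild-type HEK293 cells were plated 18 h at 37 C/5% CO2, pin-dosed with compound plus Ro20-1724 medium, held 30 min at room temperature, then given cAMP-d2 and anti-cAMP-cryptate; fluorescence was read after 1 h. Fifteen concentrations, triplicate.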

[6] = molecular target: Thyrotropin receptor (Homo sapiens) (UniProt P16473); experiment: qHTS assay to identify small molecule antagonists of the thyroid stimulating hormone receptor (TSHR) signaling pathway (AID 1259385; calls by dose curve; further: nearly all actives have a fitted effect of over 20% in size; further: potency means the concentration at half of the fitted maximal effect)
Thyrotropin receptor (Homo sapiens), sequence (P16473 whole entry, looked up): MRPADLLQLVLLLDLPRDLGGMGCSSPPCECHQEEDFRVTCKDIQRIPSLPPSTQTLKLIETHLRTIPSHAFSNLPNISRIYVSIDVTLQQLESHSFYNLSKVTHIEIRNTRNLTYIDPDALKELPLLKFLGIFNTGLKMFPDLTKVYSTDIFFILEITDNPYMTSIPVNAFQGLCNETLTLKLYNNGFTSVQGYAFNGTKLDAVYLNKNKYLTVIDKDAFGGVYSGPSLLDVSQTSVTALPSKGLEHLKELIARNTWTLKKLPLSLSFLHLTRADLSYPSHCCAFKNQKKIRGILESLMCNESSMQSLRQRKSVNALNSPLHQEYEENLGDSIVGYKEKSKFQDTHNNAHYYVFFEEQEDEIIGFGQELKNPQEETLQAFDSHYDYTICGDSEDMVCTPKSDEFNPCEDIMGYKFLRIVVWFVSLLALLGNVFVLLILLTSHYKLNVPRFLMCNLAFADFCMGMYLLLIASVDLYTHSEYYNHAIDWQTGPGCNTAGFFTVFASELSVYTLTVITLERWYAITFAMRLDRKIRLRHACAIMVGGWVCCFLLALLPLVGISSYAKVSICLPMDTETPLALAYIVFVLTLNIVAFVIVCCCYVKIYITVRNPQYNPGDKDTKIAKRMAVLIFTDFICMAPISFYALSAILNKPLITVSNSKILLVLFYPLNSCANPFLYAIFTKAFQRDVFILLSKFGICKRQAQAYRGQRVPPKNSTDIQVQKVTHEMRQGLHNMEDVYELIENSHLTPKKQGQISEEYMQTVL
Summary of the method: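 TSHR-HEK293 cells were plated and held 18 h at 37C/5% CO2, then given compound plus Ro20-1724 and stimulated with TSH at 1.5 ng/mL final. After 30 min at room temperature, cAMP was detected with cAMP-d2/anti-cAMP-cryptate (1 h) by fluorescence.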

[7] = qHTS assay to identify small molecule agonists of the estrogen receptor alpha (ER-alpha) signaling pathway in the presence of an antagonist - cell viability counter screen (AID 1259386);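 further: cells exposed to compounds for 22 h at 37 °C before the viability read; nearly all actives have a fitted effect of over 30% in size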; further: potency means the concentration at half of the fitted maximal effect
Summary of the method: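 VM7Luc4E2 cells (endogenous full-length ER-alpha, 4×ERE-luciferase) were held 5 days in phenol red-free medium with 10% charcoal-stripped FBS, plated, then given 10.0nM ICI-182,780 and compounds at 15 concentrations for 22hr at 37C; viability read by CellTiter-Fluor fluorescence.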

[8] = qHTS assay to identify small molecule antagonists of the progesterone receptor (PR) signaling pathway - cell viability counter screen (AID 1346798); further: nearly all actives have a fitted effect of over 50% in size; further: potency means the concentration at half of the fitted maximal effect
Summary of the method: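 Counter screen for cytotoxicity: viability of PR-UAS-bla HEK293T cells was measured with CellTiter-Glo luminescence following 16 hr compound exposure in the presence of R5020.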

[9] = qHTS assay to identify small molecule agonists of the progesterone receptor (PR) signaling pathway - cell viability counter screen (AID 1346799; calls by dose curve; further: nearly all actives have a fitted effect of over 45% in size; further: potency means the concentration at half of the fitted maximal effect)
Summary of the method: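 Cells (PR-UAS-bla HEK293T) are plated at 3,000/well in 2% charcoal-stripped FBS medium, rested 6 hr, dosed and incubated 16 hr at 37C. CellTiter-Glo is then added and luminescence measured after 30 min at room temperature.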

[10] = qHTS assay to identify small molecule antagonists of the TGF-beta/Smad signaling pathway - cell viability counter screen (AID 1346824); further: nearly all actives have a fitted effect of over 50% in size; further: potency means the concentration at half of the fitted maximal effect
Summary of the method: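 SBE-bla HEK 293T cells were plated overnight at 37 C, then given compounds in DMSO plus TGF-beta1 (added as 0.25 ng/mL solution) for 5 hr. After the bla read, CellTiter-Glo was added to the same wells and luminescence read after 30 min at room temperature.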

[11] = qHTS assay to identify small molecule agonists of the TGF-beta/Smad signaling pathway - cell viability counter screen (AID 1346829); further: nearly all actives have a fitted effect of over 45% in size; further: potency means the concentration at half of the fitted maximal effect
Summary of the method: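 Compound-treated SBE-bla HEK 293T cells (5 hr, 37 C) were assessed for viability with CellTiter-Glo in parallel with the reporter read.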

[12] = molecular target: Estrogen receptor (Homo sapiens) (UniProt P03372); experiment: qHTS assay to identify small molecule agonists of the estrogen receptor alpha (ER-alpha) signaling pathway in the presence of an antagonist (AID 1259383; calls by dose curve; further: top concentration of the series differs between compounds; nearly all actives have a fitted effect of over 15% in size)
Estrogen receptor (Homo sapiens), sequence (P03372 whole entry, looked up): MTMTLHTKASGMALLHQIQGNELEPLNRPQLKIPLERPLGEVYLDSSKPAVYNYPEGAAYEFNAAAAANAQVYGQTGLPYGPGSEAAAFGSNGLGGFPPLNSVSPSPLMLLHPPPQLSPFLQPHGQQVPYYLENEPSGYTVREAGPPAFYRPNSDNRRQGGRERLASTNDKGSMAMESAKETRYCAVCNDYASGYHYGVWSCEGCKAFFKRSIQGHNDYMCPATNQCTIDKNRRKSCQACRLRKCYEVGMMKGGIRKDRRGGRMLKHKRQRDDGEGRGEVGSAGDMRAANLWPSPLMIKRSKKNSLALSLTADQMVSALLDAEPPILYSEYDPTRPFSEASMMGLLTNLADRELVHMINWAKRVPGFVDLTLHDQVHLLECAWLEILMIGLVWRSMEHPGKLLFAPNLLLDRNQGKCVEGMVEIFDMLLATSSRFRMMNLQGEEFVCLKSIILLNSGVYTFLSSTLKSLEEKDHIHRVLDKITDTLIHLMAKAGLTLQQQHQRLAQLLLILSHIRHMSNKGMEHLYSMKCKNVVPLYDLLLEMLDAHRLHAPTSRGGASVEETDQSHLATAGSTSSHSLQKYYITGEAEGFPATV
Summary of the method: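 VM7Luc4E2 cells (endogenous full-length ER-alpha, 4×ERE-luciferase) were precultured 5 days in phenol red-free medium with 10% charcoal-stripped FBS, given 10.0nM ICI-182,780 (final), then treated with compounds at 15 concentrations for 22hr at 37C; luminescence read with ONE-Glo.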

[13] = molecular target: Progesterone receptor (Homo sapiens) (UniProt P06401); experiment: qHTS assay to identify small molecule agonists of the progesterone receptor (PR) signaling pathway (AID 1346784; calls by dose curve; further: nearly all actives have a fitted effect of over 30% in size)
Progesterone receptor (Homo sapiens), sequence (P06401 whole entry, looked up): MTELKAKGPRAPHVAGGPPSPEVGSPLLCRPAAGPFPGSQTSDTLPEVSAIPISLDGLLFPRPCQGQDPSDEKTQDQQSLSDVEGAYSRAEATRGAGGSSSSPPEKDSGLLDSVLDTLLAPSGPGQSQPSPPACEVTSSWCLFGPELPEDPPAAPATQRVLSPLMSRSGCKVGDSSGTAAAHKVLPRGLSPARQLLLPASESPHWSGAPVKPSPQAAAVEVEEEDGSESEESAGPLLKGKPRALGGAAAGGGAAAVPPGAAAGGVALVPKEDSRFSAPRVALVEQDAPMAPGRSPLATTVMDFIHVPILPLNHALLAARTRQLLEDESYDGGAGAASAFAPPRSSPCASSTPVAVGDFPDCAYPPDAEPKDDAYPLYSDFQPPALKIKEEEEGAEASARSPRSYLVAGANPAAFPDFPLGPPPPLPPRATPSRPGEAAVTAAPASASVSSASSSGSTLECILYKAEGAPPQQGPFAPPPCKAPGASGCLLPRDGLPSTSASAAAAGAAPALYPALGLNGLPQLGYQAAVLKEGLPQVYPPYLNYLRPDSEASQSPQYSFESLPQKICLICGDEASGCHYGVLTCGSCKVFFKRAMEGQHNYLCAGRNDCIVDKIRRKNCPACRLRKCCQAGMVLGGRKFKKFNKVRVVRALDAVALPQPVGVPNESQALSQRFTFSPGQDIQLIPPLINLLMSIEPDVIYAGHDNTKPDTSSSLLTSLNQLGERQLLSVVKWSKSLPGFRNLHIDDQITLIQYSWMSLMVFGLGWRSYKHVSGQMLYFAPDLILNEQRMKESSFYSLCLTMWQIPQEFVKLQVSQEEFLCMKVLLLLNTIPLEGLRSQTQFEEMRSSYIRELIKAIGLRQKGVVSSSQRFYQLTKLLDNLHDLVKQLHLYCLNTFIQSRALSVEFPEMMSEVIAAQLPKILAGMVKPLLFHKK
Summary of the method: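 Cells (PR-UAS-bla HEK 293T, GripTite) were plated in assay medium containing 2% charcoal-stripped FBS and incubated 6 hr. Test compounds in DMSO were added for 16 hr at 37C. FRET substrate was then loaded for 2 hr at room temperature before fluorescence reading.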

[14] = molecular target: Progesterone receptor (Homo sapiens) (UniProt P06401); experiment: qHTS assay to identify small molecule antagonists of the progesterone receptor (PR) signaling pathway (AID 1346795; active means well fitted inhibition curve with a large enough effect in the signal ratio in the repeat runs, not every such curve was filed as active; the % refers to the signal ratio; further: potency means the concentration at half of the fitted maximal effect)
Summary of the method: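 Antagonist mode: compounds tested against 1 nM (final) promegestone stimulation in HEK293T cells expressing PR-UAS-bla reporter, 16 hr at 37C, 5% CO2; beta-lactamase activity detected via B/G FRET substrate after 2 hr at room temperature.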

[15] = qHTS assay to identify small molecule agonists of the TGF-beta/Smad signaling pathway (AID 1346859; active means well fitted activation curve with a large enough effect in the signal ratio in the repeat runs, not every such curve was filed as active; the % refers to the signal ratio; further: series mostly up to about 77 µM)
Summary of the method: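 Reporter line: HEK 293T with stably integrated SBE-controlled beta-lactamase. Compound exposure lasts 5 hr at 37 C and 5% CO2; substrate loading follows for 2 hr at room temperature, with emission read at 460 and 530 nm.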

[16] = molecular target: Thyrotropin-releasing hormone receptor (Homo sapiens) (UniProt P34981); experiment: qHTS assay to identify small molecule antagonists of the thyrotropin-releasing hormone receptor (TRHR) signaling pathway (AID 1346877; active means well fitted inhibition curve with a large enough effect in the repeat runs, not every such curve was filed as active; further: series mostly up to about 51 µM)
Thyrotropin-releasing hormone receptor (Homo sapiens), sequence (P34981 whole entry, looked up): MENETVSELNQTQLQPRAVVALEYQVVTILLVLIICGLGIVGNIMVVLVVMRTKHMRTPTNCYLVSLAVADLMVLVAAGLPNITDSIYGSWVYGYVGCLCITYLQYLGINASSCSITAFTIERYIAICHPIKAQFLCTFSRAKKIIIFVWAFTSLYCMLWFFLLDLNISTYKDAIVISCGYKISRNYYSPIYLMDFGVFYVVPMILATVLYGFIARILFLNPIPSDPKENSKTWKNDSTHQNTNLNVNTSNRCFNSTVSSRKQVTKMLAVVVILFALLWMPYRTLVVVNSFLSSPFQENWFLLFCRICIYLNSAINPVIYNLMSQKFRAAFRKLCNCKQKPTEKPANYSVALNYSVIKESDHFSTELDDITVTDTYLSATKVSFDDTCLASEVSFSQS
Summary of the method: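 TRHR-expressing HEK293 cells were seeded, cultured 18 h at 37 °C, then loaded with calcium dye for 2 h. Compounds were pre-incubated 5 min at room temperature before 1 nM TRH (final) was added, and kinetic fluorescence was recorded for 3 min.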

[17] = molecular target: Thyrotropin-releasing hormone receptor (Homo sapiens) (UniProt P34981); experiment: qHTS assay to identify small molecule agonists of the thyrotropin-releasing hormone receptor (TRHR) signaling pathway (AID 1346891; calls by dose curve; further: series mostly up to about 58 µM)
Summary of the method: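 Cells: TRHR-Hek293, seeded and incubated 18 h. Dye loading: 2 h at 37 °C. Compound added from DMSO stock by pin tool. Read-out: kinetic calcium fluorescence over 3 min.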

[18] = molecular target: Androgen receptor (Homo sapiens) (UniProt P10275); experiment: qHTS assay to identify small molecule agonists of the androgen receptor (AR) signaling pathway in the presence of an antagonist (AID 1259381; calls by dose curve; further: nearly all actives have a fitted effect of over 15% in size)
Androgen receptor (Homo sapiens), sequence (P10275 whole entry, looked up): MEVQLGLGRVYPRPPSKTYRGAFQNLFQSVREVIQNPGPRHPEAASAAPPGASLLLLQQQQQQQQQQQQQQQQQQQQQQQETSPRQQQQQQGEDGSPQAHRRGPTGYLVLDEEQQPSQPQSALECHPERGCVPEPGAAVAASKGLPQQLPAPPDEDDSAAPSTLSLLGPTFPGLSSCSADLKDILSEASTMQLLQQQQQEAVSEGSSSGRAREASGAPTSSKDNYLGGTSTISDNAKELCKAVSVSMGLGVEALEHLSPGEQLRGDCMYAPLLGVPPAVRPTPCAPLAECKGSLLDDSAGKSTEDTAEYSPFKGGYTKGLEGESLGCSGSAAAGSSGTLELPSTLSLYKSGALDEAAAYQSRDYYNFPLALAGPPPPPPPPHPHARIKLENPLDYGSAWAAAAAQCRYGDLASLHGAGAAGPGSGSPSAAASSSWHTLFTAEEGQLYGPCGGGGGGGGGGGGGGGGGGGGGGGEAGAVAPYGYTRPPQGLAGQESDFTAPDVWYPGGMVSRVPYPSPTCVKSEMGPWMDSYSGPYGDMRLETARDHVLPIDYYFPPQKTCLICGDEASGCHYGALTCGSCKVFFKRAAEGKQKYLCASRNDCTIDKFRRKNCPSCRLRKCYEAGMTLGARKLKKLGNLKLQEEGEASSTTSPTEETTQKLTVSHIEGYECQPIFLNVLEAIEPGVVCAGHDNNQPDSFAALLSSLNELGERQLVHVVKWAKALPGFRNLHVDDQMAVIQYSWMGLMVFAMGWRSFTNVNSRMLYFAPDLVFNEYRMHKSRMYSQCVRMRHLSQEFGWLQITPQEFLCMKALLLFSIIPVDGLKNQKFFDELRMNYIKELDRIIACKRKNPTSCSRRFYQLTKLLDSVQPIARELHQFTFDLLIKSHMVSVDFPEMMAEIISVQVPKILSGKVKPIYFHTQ
Summary of the method: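 MDA-kb2 human breast carcinoma cells carrying an MMTV-luciferase reporter (AR- and GR-responsive) were treated with compounds at 15 concentrations plus 3.0uM final nilutamide for 16hr at 37C without CO2; luminescence was read after ONE-Glo addition.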

[19] = molecular target: Estrogen receptor beta (Homo sapiens) (UniProt Q92731); experiment: qHTS assay to identify small molecule agonists of the estrogen receptor beta (ER-beta) signaling pathway (AID 1259377; active means well fitted activation curve with a large enough effect in the signal ratio in the repeat runs, not every such curve was filed as active; the % refers to the signal ratio)
Estrogen receptor beta (Homo sapiens), sequence (Q92731 whole entry, looked up, the tested form may be a part): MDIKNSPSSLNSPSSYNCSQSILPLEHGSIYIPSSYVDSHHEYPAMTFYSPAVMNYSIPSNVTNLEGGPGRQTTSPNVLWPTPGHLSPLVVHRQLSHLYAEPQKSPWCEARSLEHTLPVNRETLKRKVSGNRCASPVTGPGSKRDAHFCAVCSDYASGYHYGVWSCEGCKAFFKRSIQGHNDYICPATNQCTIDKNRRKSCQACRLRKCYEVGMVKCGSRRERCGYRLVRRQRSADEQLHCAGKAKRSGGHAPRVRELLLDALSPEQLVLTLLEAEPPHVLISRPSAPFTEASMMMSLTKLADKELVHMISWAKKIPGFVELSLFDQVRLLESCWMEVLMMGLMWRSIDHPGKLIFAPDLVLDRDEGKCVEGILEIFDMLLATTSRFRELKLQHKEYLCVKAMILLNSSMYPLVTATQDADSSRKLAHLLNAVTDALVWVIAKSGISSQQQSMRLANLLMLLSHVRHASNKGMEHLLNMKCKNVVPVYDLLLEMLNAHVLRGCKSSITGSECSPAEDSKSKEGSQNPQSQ
Summary of the method: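 Agonist mode cell assay in GripTite HEK293T cells expressing an ER-beta fusion that drives beta-lactamase from an Upstream Activator Sequence; 16 hr compound exposure at 37C, then 2 h LiveBLAzer B/G FRET substrate at room temperature, fluorescence read-out.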

[20] = molecular target: Estrogen receptor beta (Homo sapiens) (UniProt Q92731); experiment: qHTS assay to identify small molecule antagonists of the estrogen receptor beta (ER-beta) signaling pathway (AID 1259378; active means well fitted inhibition curve with a large enough effect in the signal ratio in the repeat runs, not every such curve was filed as active; the % refers to the signal ratio; further: potency means the concentration at half of the fitted maximal effect)
Summary of the method: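 ER-beta-UAS-bla HEK293T (GripTite) cells in 2% charcoal-stripped FBS medium were preincubated 6 hr at 37C, dosed with compound, then stimulated with 1 nM E2 (final) for 16 hr; beta-lactamase reporter read by B/G FRET fluorescence after 2 hr substrate loading.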

Measured: Potency

CC(O)C(=O)[O][Hg][c]1ccccc1 (stereo not drawn)
active: [1] 0.0306 µM | [2] 6.86 µM | [3] 4.86 µM | [4] 4.33 µM | [5] 5.66 µM | [6] 54.5 µM | [7] 12.2 µM | [8] 4.86 µM | [9] 4.86 µM | [10] 9.77 µM | [11] 17.4 µM

O=P(Cl)(Cl)Cl
not listed: [6] | [18] | [19] | [20]
inactive: all other assays above

O=C(NC(=O)c1c(F)cccc1F)Nc1ccc(Oc2ccc(C(F)(F)F)cc2Cl)cc1F
active: [1] 6.86 µM | [2] 68.6 µM
inactive: [3] | [4] | [5] | [13] | [14] | [8] | [15] | [16] | [17]

COP(=O)(OC)O/C(=C\Cl)c1cc(Cl)c(Cl)cc1Cl
active: [14] 6.86 µM
not listed: [2] | [3] | [4] | [6] | [9] | [15] | [19] | [20]
inactive: all other assays above

O=S1(=O)OCC2C(CO1)C1(Cl)C(Cl)=C(Cl)C2(Cl)C1(Cl)Cl (stereo not drawn)
inactive: [1] | [4] | [5] | [7] | [13] | [8] | [9] | [10] | [11] | [16] | [17]

CCCCCCCc1ccc(O)cc1
active: [20] 54.5 µM | [3] 54.5 µM | [4] 48.6 µM | [14] 21.7 µM
not listed: [1] | [7] | [9] | [11] | [15]
inactive: all other assays above

CC(Cc1ccc2c(c1)OCO2)NO (stereo not drawn)
not listed: [2] | [18] | [19] | [20]
inactive: all other assays above

O.O.O.O.O.O.O.O=S(=O)([O-])[O-].[Co+2]
inactive: [1] | [3] | [4] | [10] | [11] | [15]

Reference: PubChem BioAssay (Tox21)
